The source of these data is PubChem BioAssay AID720526 (National Center for Advancing Translational Sciences (NCATS), 2013).

Each structure is given as a SMILES string. Inconclusive results are not listed. Calls of active or inactive are those of the source. The call rests on the fitted dose curve; in most records, active means well fitted activation curve with a large enough effect; inconclusive means small, poorly fitted or top-dose-only effect; inactive means no such curve, though single readings can be large or run the other way.

The assay is described as follows: qHTS Assay for NPC1 Promoter Activators: Hit Validation Using Renila Luciferase Read-Out for NPC1. Particulars: Huh7 NPC1 promoter-luciferase reporter, luminescence, 24 h; series mostly up to 76.9 µM. The text has this: Niemann Pick Type C (NPC) is a rare neurodegenerative lipidosis that is characterized by lipid storage in the endosomal/lysosomal system. Treatment modalities for this devastating disease are currently non-existent due to the severe obstacles associated with accessing the central nervous system with proteins or genes. The majority of mutations causing NPC disease are missense mutations that are distributed throughout the length of the NPC1 protein, with the most prevalent being the I1061T allele. Although NPC1 mutant proteins may be functional, they are typically trapped in the ER due to misfolding. […] We have developed and optimized a cell based renilla luciferase reporter assay in 1536 well format for the identification of up-regulators of the mutant Rab9 promoter. This assay presents data on the validation of hits from the primary screen, which used a firefly luciferase read-out. NIH Chemical Genomics Center [NCGC] NIH Molecular Libraries Probe Production centers Network [MLPCN] MLPCN Grant: MH089375 Assay Submitter (PI): Yiannis A. Ioannou
Huh7 cells stably expressing NPC promoter-luciferase will be seeded at 1,500 cells/well in 5 uL in 1,536-well white opaque plates with 23 nL/well of compound in DMSO solution. The assay plates will be incubated at 37 deg C for 24 hours, after which 3 uL/well BriteLite plus luciferase detection reagent mixture (Perkin Elmer) will be added. Luminescence signal will be measured in a ViewLux plate reader (Perkin Elmer) after a 10 minute incubation at the room temperature.
(qHTS replaces the single test concentration by a dilution series.)
For the molecule `CN1CCc2cc3c(c4c2C1Cc1ccccc1-4)OCO3` (stereo unspecified), the result was inactive.

`COc1cccc(CCNCc2ccc(SC)cc2)c1`: the result was inactive. The entry for `Cc1cccn2c(NCC3CCCO3)c(C(C)C)nc12` (stereo unspecified) is “inactive”. The same measure for `CCC(=NCc1cccnc1)c1c(O)n(-c2ccccc2)c(=O)[nH]c1=O`: “inactive”. The same measure for `COc1ccc(C(CC(=O)N2CCC3(CC2)OCCO3)NS(=O)(=O)c2ccc(F)cc2)cc1` (stereo unspecified): “inactive”; for `O=C1c2ccccc2C(=O)N1Cc1nc2ccccc2c(=O)n1-c1cccnc1`: “inactive”.
